Source: PubChem BioAssay AID1159580 (chemical genetic matrix, 2015)
Values joined by “and” are separate entries in the source; they are usually repeats but may differ in a detail not shown here. Equal values may be shown once. The whole screen tested about 5,500 compounds, of which about 2,000 (36%) were called active. Inconclusive results (about 18%) are left out. Rule as the data show it: active = normalized growth mostly below about 0.91 (no sharp cut-off); inconclusive = no clear call, values can overlap the other calls; inactive = mostly above about 0.92. The list shows a part of the results.

Assay: chemical genetic growth profiling, strain panel (AID 1159580);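 also: tested at 20 µM; growth read once vehicle control cultures reached saturation at 30 °C; 1 = growth at the plate median or of vehicle wells; lower values mean less growth of the strain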
Conditions: S. cerevisiae deletion strains, growth OD

Measured: normalized growth

CC(C)=CCc1c(O)cc2oc(C)cc(=O)c2c1O
active: locus YDR101C, strain arx1, active compounds read low 0.907 | locus YDR195W, strain ref2 1.16 [resistant] | locus YGL086W, strain mad1, active compounds read low 0.915 | locus YHR013C, strain ard1, active compounds read low 1.21 [resistant] | locus YHR142W, strain chs7, active compounds read low 0.851 | locus YHR200W, strain rpn10, active compounds read low 0.915 | locus YIL125W, strain kgd1, active compounds read low 0.904
inactive: locus YAL013W, strain DEP1, active compounds read low 0.96 | locus YAL021C, strain ccr4, active compounds read low 1.01 | locus YAL026C, strain drs2, active compounds read low 0.977 | locus YAL030W, strain snc1, active compounds read low 0.986 | locus YBL061C, strain skt5, active compounds read low 0.973 | locus YBR009C, strain hhf1, active compounds read low 0.984 | locus YBR021W, strain FUR4, active compounds read low 0.998 | locus YBR023C, strain chs3, active compounds read low 0.953 | locus YBR171W, strain sec66, active compounds read low 0.973 | locus YBR229C, strain ROT2, active compounds read low 1.01 | locus YBR231C, strain swc5, active compounds read low 0.98 | locus YBR279W, strain paf1, active compounds read low 0.982 | locus YCL011C, strain gbp2, active compounds read low 0.975 | locus YCL016C, strain dcc1, active compounds read low 0.969 | locus YCL029C, strain bik1, active compounds read low 0.986 | locus YCL061C, strain MRC1, active compounds read low 0.973 | locus YCL069W, strain vba3, active compounds read low 1.01 | locus YCR088W, strain abp1, active compounds read low 0.957 | locus YDL005C, strain med2, active compounds read low 0.981 | locus YDL035C, strain GPR1, active compounds read low 0.912 | locus YDL040C, strain nat1, active compounds read low 0.986 | locus YDL074C, strain BRE1, active compounds read low 0.947 | locus YDL101C, strain DUN1, active compounds read low 0.993 | locus YDL185W, strain tfp1, active compounds read low 0.98 | locus YDL192W, strain arf1, active compounds read low 0.93 | locus YDR001C, strain nth1, active compounds read low 0.976 | locus YDR069C, strain doa4, active compounds read low 1 | locus YDR137W, strain rgp1, active compounds read low 0.855 | locus YDR159W, strain sac3, active compounds read low 0.983 | locus YDR162C, strain NBP2, active compounds read low 0.903 | locus YDR297W, strain sur2, active compounds read low 0.973 | locus YDR318W, strain mcm21, active compounds read low 0.929 | locus YDR334W, strain swr1, active compounds read low 0.985 | locus YDR335W, strain msn5, active compounds read low 0.972 | locus YDR388W, active compounds read low 0.977 | locus YDR392W, strain spt3, active compounds read low 0.87 | locus YDR502C, strain sam2, active compounds read low 0.963 | locus YEL003W, strain gim4, active compounds read low 0.976 | locus YEL037C, strain rad23, active compounds read low 0.993 | locus YEL061C, strain CIN8 (second series), active compounds read low 0.979 | locus YEL061C, strain CIN8, active compounds read low 1 | locus YER015W, strain faa2, active compounds read low 0.983 | locus YER016W, strain bim1, active compounds read low 0.965 | locus YER110C, active compounds read low 0.989 | locus YER111C, strain swi4, active compounds read low 1 | locus YER155C, strain BEM2 (second series), active compounds read low 0.973 | locus YER155C, strain BEM2, active compounds read low 0.992 | locus YER167W, strain BCK2, active compounds read low 0.932 | locus YFR010W, strain ubp6, active compounds read low 0.98 | locus YGL078C, strain dbp3, active compounds read low 0.987 | locus YGL167C, strain pmr1, active compounds read low 0.996 | locus YGL173C, strain kem1, active compounds read low 0.985 | locus YGL227W, strain vid30, active compounds read low 0.968 | locus YGL240W, strain doc1, active compounds read low 0.968 | locus YGL248W, strain PDE1, active compounds read low 0.965 | locus YGL253W, strain hxk2, active compounds read low 0.964 | locus YGR078C, strain PAC10, active compounds read low 0.959 | locus YGR135W, strain pre9, active compounds read low 1 | locus YGR252W, strain gcn5, active compounds read low 0.878 | locus YHR027C, strain rpn1, active compounds read low 0.999 | locus YHR030C, strain SLT2, active compounds read low 1 and 0.999 | locus YHR079C, strain IRE1 (second series), active compounds read low 1 | locus YHR079C, strain IRE1, active compounds read low 0.971 | locus YHR094C, strain hxt1, active compounds read low 0.999 | locus YHR129C, strain ARP1, active compounds read low 0.987 | locus YIL066C, strain RNR3, active compounds read low 0.95 | locus YIL073C, strain SPO22, active compounds read low 1.01 | locus YIR030C, strain dcg1, active compounds read low 0.988 | locus YJL092W, strain hpr5, active compounds read low 0.975 | locus YJL095W, strain BCK1 (second series), active compounds read low 0.97 | locus YJL095W, strain BCK1, active compounds read low 0.928 and 0.969 | locus YJL115W, strain asf1, active compounds read low 0.984 | locus YJL129C, strain trk1, active compounds read low 0.951 | locus YJL134W, strain LCB3, active compounds read low 1 | locus YJL154C, strain vps35, active compounds read low 0.983 | locus YJL164C, strain tpk1, active compounds read low 0.929 | locus YJL166W, strain qcr8, active compounds read low 0.972 | locus YJL168C, strain set2, active compounds read low 0.999 | locus YJL187C, strain SWE1 (second series), active compounds read low 0.966 | locus YJL187C, strain SWE1, active compounds read low 0.98
